Measured values as given in PubChem BioAssay AID743172 (National Center for Advancing Translational Sciences (NCATS), 2013).
Values joined by “and” are separate entries in the source; they are usually repeats but may differ in a detail not shown here. Equal values may be shown once. Results filed as inconclusive are left out. Active and inactive are the calls of the source. Calls follow the shape of the dose curve; as a rule, active = well fitted activation curve with a large enough effect; inconclusive = small, poorly fitted or top-dose-only effect; inactive = no such curve, though single readings can be large or run the other way.

Experiment: Extended Characterization of HPGD Inhibitors: PGE2 Assay in LNCaP Cells
Conditions: PGE2 HTRF level, 16 h; series mostly up to 100 µM
Description: The central role of HPGD is to inactivate prostaglandins such as prostaglandin E2 (PGE2) or prostaglandin D2 (PGD2). These prostaglandins are involved in a number of processes, including inflammation, differentiation, and cellular signaling, which makes HPGD an important target for pharmacological intervention. A number of prostaglandins of particular biological interest have been identified as substrates of HPGD. […] Over-production of PGE2 has been reported to promote tumor-associated neovascularization, cell proliferation, and tumor growth. […] In this orthogonal assay, we set out to measure if compounds were able to increase PGE2 production NIH Chemical Genomics Center [NCGC] NIH Molecular Libraries Probe Centers Network [MLPCN] MLPCN Grant: MH084681 Assay Submitter (PI): Structural Genomics Consortium
A549 cells, LNCaP cells or media were dispensed in 384-well plates (ProxiPlate-384 Plus, PerkinElmer, Shelton, CT) at 5,000 cells/9.9 uL/well using a CappAero384 multichannel pipette (Odense, Denmark). Separately on the plate, 10 uL of PGE2 calibration standards at a starting assay concentration of 5,000 pg/mL (1:2 dilution, 12-points, n = 1, prepared in media, Cisbio, Bedford, MA) were dispensed. Compounds (100 nL, final concentration range from 41.9 nM to 100 uM) were transferred using an ATS Acoustic Liquid Dispenser (EDC Biosystems, Fremont, CA). After being mixed using an automated liquid handler (CyBio, Jena, Germany), samples were incubated (37 deg C, 5% CO2, under a humidified atmosphere) for 16 hours. PGE2 labeled conjugates were added to each well, first 5 uL of PGE2-d2, followed by 5 uL of anti-PGE2-cryptate, centrifuged (1,500 rpm, 15 sec) and incubated (RT, protected from light) for 5 hours. Time-resolved fluorescence intensity (320 nm excitation, 615 and 665 nm emission) was measured using an Envision plate reader (PerkinElmer). Data was expressed as the ratio of 665 nm/615 nm emissions. Concentration (pg/mL) of samples were calculated from a 4-parameter logistic calibration curves of the PGE2 standards.

Potency, inactive:
Cc1cccc(-n2cnc3cc(C(=O)NC(C)(C)C)ccc32)c1, Cc1cccc(-n2cnc3cc(C(=O)N4CCC(C#N)CC4)ccc32)c1, c1ccc(-n2cc(-c3nnc4n3CCCCC4)cn2)cc1, Cc1cccc(-n2cnc3cc(C(=O)N4CCC(c5ccccc5)CC4)ccc32)c1, CCOC(=O)c1ccc(-n2cnc3cc(C(=O)N4CCCCC4)ccc32)cc1, Cc1cccc(-n2cnc3cc(C(=O)N4CCC(Cc5ccccc5)CC4)ccc32)c1, FC(F)(F)c1ccc(-c2nc(-c3nnc4n3CCCCC4)c(C(F)(F)F)o2)cc1

Potency, active:
Cc1cc(-c2nnc3n2CCCC3)c(C)n1-c1ccccc1 7.03 µM, Cc1ccccc1CSc1nc2ncc(Br)cc2[nH]1 22.2 µM, Cc1cc(-c2nnc3n2CCCCC3)c(C)n1-c1cccc2ccccc12 884 nM and 1.76 µM, O=C(c1ccc2c(c1)ncn2-c1cccc(Cl)c1)N1CCCCC1 0.222 µM, N#Cc1ccccc1CSc1nc2ncc(Br)cc2[nH]1 35.2 µM, Brc1cnc2nc(SCc3cccnc3)[nH]c2c1 7.03 µM, Fc1ccc(CSc2nc3ncc(Br)cc3[nH]2)cc1 35.2 µM, Cc1cc(-c2nnc3n2CCCCC3)c(C)n1-c1ccc(F)cc1 3.52 µM, Cc1cc(-c2nnc3n2CCCCC3)c(C)n1-c1ccc([N+](=O)[O-])cc1 2.22 µM, Cc1cccc(-n2cnc3cc(C(=O)N4CCCC4)ccc32)c1 55.8 µM, O=C(c1ccc2c(c1)ncn2-c1ccc(Cl)cc1)N1CCCCC1 0.884 µM, Brc1cnc2nc(SCc3ccccn3)[nH]c2c1 11.1 µM, COc1ccccc1-n1cnc2cc(C(=O)N3CCCCC3)ccc21 1.76 µM, Cc1cccc(-n2cnc3cc(C(=O)N4CCCC(C(F)(F)F)C4)ccc32)c1 (stereo not given) 1.76 µM, Brc1cnc2nc(SCc3ccncc3)[nH]c2c1 4.43 µM, O=[N+]([O-])c1ccc(CSc2nc3ncc(Br)cc3[nH]2)cc1 2.22 µM, COc1cccc(-n2cnc3cc(C(=O)N4CCCCC4)ccc32)c1 0.28 µM, Cc1ccc(-n2c(C)cc(-c3nnc4n3CCCCC4)c2C)cc1 0.702 µM, Clc1ccc(CSc2nc3ncc(Br)cc3[nH]2)cc1 14 µM, Cc1cccc(-n2cnc3cc(C(=O)NC4CCCCC4)ccc32)c1 22.2 µM, Cc1cccc(-n2cnc3cc(C(=O)N4CCCCCC4)ccc32)c1 1.76 µM, Cc1cc(-c2nnc3n2CCCCC3)c(C)n1-c1ccc(Cl)c(Cl)c1 0.352 µM, O=C(c1ccc2c(c1)ncn2-c1cccc(C(F)(F)F)c1)N1CCCCC1 2.8 µM, CC(C)(C)n1cnc2cc(C(=O)N3CCCCC3)ccc21 0.884 µM, CCOC(=O)c1ccc(-n2c(C)cc(-c3nnc4n3CCCCC4)c2C)cc1 14 µM, Cc1cc(-c2nnc3n2CCCCC3)c(C)n1-c1ccc(Br)cc1 2.8 µM, COc1ccc(-n2cnc3cc(C(=O)N4CCCCC4)ccc32)cc1 0.884 µM, N#Cc1ccc(CSc2nc3ncc(Br)cc3[nH]2)cc1 22.2 µM, FC(F)(F)c1cccc(CSc2nc3ncc(Br)cc3[nH]2)c1 35.2 µM, Cc1cc(-c2nnc3n2CCCCC3)c(C)n1-c1ccc(C(F)(F)F)cc1 3.52 µM, Cc1cc(-c2nnc3n2CCCCC3)c(C)n1-c1cccc(C#N)c1 1.76 µM, Cc1cc(-c2nnc3n2CCCCC3)c(C)n1-c1cccc(Cl)c1 0.558 µM, CC(C)(C)c1ccc(-n2cnc3cc(C(=O)N4CCCCC4)ccc32)cc1 4.43 µM
